# According to PubChem BioAssay AID651815 (National Center for Advancing Translational Sciences (NCATS), 2012):
# The campaign covered roughly 2,100 compounds. About 1,100 (52%) were called active. Roughly 29% stayed inconclusive and do not appear here. Calls come from the whole dose curve; as a rule, active = well fitted inhibition curve with a large enough effect; inconclusive = small, poorly fitted or top-dose-only effect; inactive = no such curve, though single readings can be large or run the other way. The set was probably picked from earlier hits. The list shows a part of the results.
# Biological target: DNA dC->dU-editing enzyme APOBEC-3F (Homo sapiens) (UniProt Q8IUX4)
# Sequence (Q8IUX4 whole entry, looked up): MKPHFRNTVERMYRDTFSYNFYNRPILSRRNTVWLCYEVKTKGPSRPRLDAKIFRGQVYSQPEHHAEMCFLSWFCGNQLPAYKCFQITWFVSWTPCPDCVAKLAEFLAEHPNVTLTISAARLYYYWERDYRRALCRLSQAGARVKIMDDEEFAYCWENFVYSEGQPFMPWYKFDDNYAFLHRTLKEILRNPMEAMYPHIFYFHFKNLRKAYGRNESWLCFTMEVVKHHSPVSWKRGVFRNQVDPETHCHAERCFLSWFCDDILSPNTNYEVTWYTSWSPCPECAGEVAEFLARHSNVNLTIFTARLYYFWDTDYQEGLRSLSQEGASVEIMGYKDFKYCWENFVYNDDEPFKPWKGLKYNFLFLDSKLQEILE
# Assay: qHTS for inhibitors of Vif-A3F interactions: Cherry picks counterscreen; note: nearly all actives have a fitted effect of over 65% in size
# Details: HeLa A3F-eYFP/Vif cells, eYFP fluorescence, 24 h; series mostly up to 46.1 µM
# Method in brief: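 HeLa cells stably expressing A3F-eYFP and Vif, cultured overnight, then treated 24 h at 37 degrees C with compounds at several concentrations; yellow fluorescence (488 nm Ex/500-530 nm Em) imaged on Acumen; MG132 positive control.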
# Potency is the fitted concentration of half-maximal effect.
row,Compound,Potency
1,CN(C)c1ccc(/C=C/c2cnnc3ccccc23)cc1,20.6 µM (active)
2,COc1ccc(NC(=O)c2c(Cl)n(C)c3ccccc23)cc1,14 µM (active)
3,CCOC(=O)N1CCN(/C=C(\C#N)c2nc3ccccc3s2)CC1,18.4 µM (active)
4,CC[N+](C)(C)c1ccc(/C=C/c2ccncc2)cc1,20.6 µM (active)
5,O=C(N/N=C/C=C/c1ccco1)c1ccncc1,inactive
6,COCCNC(=O)C(=O)Nc1ccc2c(c1)N(S(=O)(=O)c1cccs1)CCC2,2.23 µM (active)
7,COCCNC(=S)NN=C1CCCCCC1,inactive
8,COc1cc(C2Nc3ccc4ncccc4c3C3=C2C(=O)CCC3)ccc1O (stereo unspecified),7.04 µM (active)
9,NC(=O)c1ccc(NC(=O)C#Cc2ccccc2)cc1,inactive
10,C[n+]1ccc(/C=C/c2c[nH]c3ccc(F)cc23)cc1,8.2 µM (active)
11,CCN(CC)c1ccc(/C=C(/C#N)c2nc3ccccc3[nH]2)c(OC(C)C)c1,0.366 µM (active)
12,CCC(=O)NC(c1ccc(OC)cc1)c1c(O)ccc2ccccc12 (stereo unspecified),6.27 µM (active)
13,Cc1ccc2c(c1)Sc1c(ccc3ccccc13)N2,16.4 µM (active)
14,COc1ccc(S(=O)(=O)Nc2cccc(-c3ccc4nncn4n3)c2)cc1,3.14 µM (active)
15,COc1ccc2nc(NC(=S)NC(=O)c3ccco3)sc2c1,inactive
16,Cc1cc(/C=C2\SC(=Nc3ccccc3)NC2=O)c(C)n1-c1ccc(S(N)(=O)=O)cc1,1.98 µM (active)
17,CC(=O)c1cccc(NC(=O)/C=C/c2ccc([N+](=O)[O-])s2)c1,16.4 µM (active)
18,COCCNC(=S)N/N=C/c1ccc(-c2ccc([N+](=O)[O-])cc2)o1,15.8 µM (active)
19,O=C(NC(=S)N1CCN(c2ccccn2)CC1)c1ccccc1,inactive
20,COc1ccc(-c2cnnc(N/N=C/c3ccc(O)c(OC)c3)n2)cc1,9.94 µM (active)
21,N#CCc1ccc(NC(=O)/C=C/c2ccc([N+](=O)[O-])o2)cc1,11.6 µM (active)
22,COc1ccc(-n2cc3c(-c4cccc(Br)c4)nnc(C)c3n2)cc1,inactive
23,COc1cc(/C=C2/CCC/C(=C\c3cc(O)c(OC)c(Cl)c3)C2=O)cc(Cl)c1O,13 µM (active)

row,Compound,Potency
1,Cc1ccc(C)c(NC(=O)Cn2cc(S(=O)(=O)Cc3cccc(Cl)c3)c3ccccc32)c1,6.51 µM (active)
2,Cc1cccc(C)c1OCC(=O)N/N=C/c1ccc2c(c1)OCO2,3.53 µM (active)
3,COc1ccc(COc2cc(-c3cccc(OC)c3)nc3ccc(NC(=O)c4ccc(OC)cc4)cc23)cc1,6.27 µM (active)
4,Cc1cccc(C)c1OCCNC(=O)C(=O)NCc1ccco1,2.8 µM (active)
5,Cc1cccc(CN2C(=O)N/C(=C/c3ccc(C)s3)C2=O)c1,12.5 µM (active)
6,COc1ccc(OC)c(NS(=O)(=O)c2ccc(Cl)s2)c1,11.2 µM (active)
7,COc1ccccc1NS(=O)(=O)c1cc([N+](=O)[O-])ccc1N/N=C/c1c(C)[nH]c2ccccc12,3.96 µM (active)
8,COc1ccc(NC(=O)C2Cc3c(-c4cccc(NC(C)=O)c4)ccnc3O2)cn1 (stereo unspecified),7.9 µM (active)
9,CCOC(=O)CN1C(=O)S/C(=C/c2ccc(N3CCCCC3)o2)C1=O,4.61 µM (active)
10,CN(C)c1ccc(/C=C2\Cc3ccccc3C2=O)cc1,2.91 µM (active)
11,CCS(=O)(=O)N1N=C(c2cccc(NS(C)(=O)=O)c2)CC1c1ccc(C)cc1 (stereo unspecified),18.4 µM (active)
12,N#CC1=C(N)Oc2cc(N)ccc2C1c1cccc(F)c1 (stereo unspecified),2.5 µM (active)
13,CCOc1cc(C#N)c(NC(=O)c2cccnc2)cc1OCC,3.53 µM (active)
14,COc1ccc(NC(=O)C2(C)Cc3c(-c4cccc(C(N)=O)c4)ccnc3O2)cc1 (stereo unspecified),6.27 µM (active)
15,Cc1ccc(CNC(=O)Cc2ccc(-n3cccc3)cc2)cc1,3.53 µM (active)
16,CC(=O)Nc1ccc(-c2ccnc3c2CC(C(=O)Nc2cccc(N(C)C)c2)O3)cc1 (stereo unspecified),12.5 µM (active)
17,C=CCn1cc(/C=C/c2cc[n+](C)cc2)c2ccccc21,0.198 µM (active)
18,Cc1ccc(NC(=S)N=Nc2c(O)n(C)c3ccc(S(=O)(=O)N4CCOCC4)cc23)cc1,inactive
19,Cn1c(N)c(-c2ccccc2)c2ccc([N+](=O)[O-])cc2c1=O,14 µM (active)
20,CCCN(CCC)c1ccc(/C=C/c2ccnc3ccccc23)cc1,20.6 µM (active)
21,N#Cc1cc2ccccc2nc1SCC(=O)Nc1ccccc1N1CCOCC1,inactive
22,COc1cc(N(C)C)c(OC)cc1/C=C/c1ccnc2ccccc12,23.1 µM (active)
23,Cc1c(=O)n(OCc2ccc(Cl)cc2)c2ccccc2[n+]1[O-],inactive

row,Compound,Potency
1,CCOc1ccccc1N1CC(c2nc3ccccc3n2Cc2c(C)cc(C)cc2C)CC1=O (stereo unspecified),inactive
2,CCOc1ccc(-n2nnnc2SCC(=O)c2ccccc2)cc1,15.8 µM (active)
3,O=C(N/N=C/c1ccc(-c2ccc([N+](=O)[O-])cc2)o1)[C@H]1C[C@@H]1c1ccccc1,inactive
4,COc1ccc(/C=N/NC(=O)c2cccnc2)cc1CSc1ccccn1,3.14 µM (active)
5,COc1cc(N2CCCC2)c(OC)cc1/C=C(/C#N)c1ccc(F)cc1,9.2 µM (active)
6,Cc1cccc2cc3c(N)c(C(=O)N4CCc5ccccc54)sc3nc12,6.51 µM (active)
7,CCN(CC)c1ccc2cc(-c3nc4sc5c(c4c(=O)[nH]3)CCC(C(C)(C)C)C5)c(=O)oc2c1 (stereo unspecified),inactive
8,CCOC(=O)c1c(NC(=O)CSc2nc3ccc(OC)cc3[nH]2)sc2c1CC(C)(C)NC2(C)C,inactive
9,O=C1CCCN1c1ccc(S(=O)(=O)Nc2ccc3c(c2)OCCO3)cc1,3.96 µM (active)
10,C=CCN1C(=O)c2cccc3c(N4CCCCC4)ccc(c23)C1=O,16.4 µM (active)
11,N#CCSc1ccccc1NC(=O)CN1C(=O)C2CC=CCC2C1=O (stereo unspecified),14 µM (active)
12,O=C(N/N=C/c1ccc(Cl)cc1)c1cc2c(s1)-c1ccccc1CC2,5.59 µM (active)
13,O=C(NCCN1C(=O)S/C(=C\c2ccc(OC(F)F)cc2)C1=O)c1cnccn1,7.04 µM (active)
14,C=CCSc1nnc(C)c(/C=C/Nc2ccc(Cl)cc2)n1,18.4 µM (active)
15,CCCOc1cc(N(CC)CC)ccc1/C=C(/C#N)c1nc2ccc(C)cc2[nH]1,inactive
16,CC(=O)Nc1cccc(-c2ccnc3c2CC(C(=O)Nc2ccc4c(c2)OCO4)O3)c1 (stereo unspecified),4.44 µM (active)
17,O=Cc1s/c(=N\S(=O)(=O)c2ccccc2)n(CCCCl)c1Cl,5.8 µM (active)
18,Cc1[nH]c2ccccc2c1/C=N/Nc1ccc([N+](=O)[O-])cc1,9.2 µM (active)
19,CCc1ccc(N=Nc2ccc(O)c3[nH]cnc23)cc1,8.2 µM (active)
20,COc1ccccc1N1N=C(c2ccc([N+](=O)[O-])cc2)CC1c1ccccc1 (stereo unspecified),1.12 µM (active)
21,O=C(NC(=S)N1CCN(C2CCCCC2)CC1)c1ccccc1,inactive
22,O=[N+]([O-])c1ccc(Oc2cccc3cccnc23)c([N+](=O)[O-])c1,14 µM (active)
23,CCN(CC)c1ccc(/C=C/c2ccccn2)cc1,20.6 µM (active)

row,Compound,Potency
1,CCCCn1c(N)c(N(CC(C)C)C(=O)Cc2ccc(S(=O)(=O)N3CCOCC3)s2)c(=O)[nH]c1=O,16.4 µM (active)
2,Cc1ccc(NC(=O)c2ccc(NCC3CCCO3)c([N+](=O)[O-])c2)cc1Cl (stereo unspecified),20.6 µM (active)
3,CCc1ccc2nc(SCC(=O)Nc3ccccc3N3CCOCC3)c(C#N)cc2c1,2.59 µM (active)
4,CCOC(=O)N1CCN(c2c(NCc3ccc(F)cc3)c(=O)c2=O)CC1,17.7 µM (active)
5,O=C(CCCCl)Oc1ccc2cc(-c3ccc4ccccc4n3)c(=O)oc2c1,inactive
6,COc1ccc(Cn2c(C)nc3c(c2=O)c2nc4ccccc4nc2n3Cc2ccco2)cc1,18.4 µM (active)
7,CC(=O)Nc1cccc(-c2ccnc3c2CC(C)(C(=O)NCc2ccccc2)O3)c1 (stereo unspecified),2.8 µM (active)
8,CN(C)c1ccc(/C=C/c2cc[n+](C)cc2)cc1,17.7 µM (active)
9,O=C(Cc1n[nH]c(=O)c2ccccc12)OCC(=O)c1ccc2c(c1)OCCO2,2.8 µM (active)
10,CCN(CC)c1ccc(/C=N/NC(=O)c2ccco2)cc1,6.27 µM (active)
11,CC(=O)c1cccc(-c2ccnc3c2CC(C(=O)Nc2ccc(Cl)cc2)O3)c1 (stereo unspecified),4.98 µM (active)
12,CCOc1ccc(S(=O)(=O)NCc2ccccn2)cc1NC(=O)c1ccccc1,3.14 µM (active)
13,CN(C)c1ccc(/C=C/c2ccncc2)cc1,9.2 µM (active)
14,CC1=CN2C(=N)/C(=C/c3ccc([N+](=O)[O-])o3)C(=O)N=C2S1,14 µM (active)
15,CCOCCCNC(=O)/C(C#N)=C/c1ccc([N+](=O)[O-])o1,20.6 µM (active)
16,CC1(C(=O)NCc2ccccc2)Cc2c(-c3cccc(C(N)=O)c3)ccnc2O1 (stereo unspecified),7.04 µM (active)
17,CCCN1CCc2c(sc(NC(=O)c3ccc(S(=O)(=O)N(C)c4ccccc4)cc3)c2C(=O)NC)C1,18.4 µM (active)
18,O=C(O)c1ccccc1/C=N/Nc1ccc(S(=O)(=O)N2CCOCC2)cc1[N+](=O)[O-],inactive
19,CCOC(=O)c1c(CN(CC)CC)n(-c2ccccc2)c2ccc(O)cc12,inactive
20,CCCC(=O)NC(c1ccc(OC)cc1)c1ccc2cccnc2c1O (stereo unspecified),inactive
21,O=C(O)CSc1cc(NS(=O)(=O)c2cccc([N+](=O)[O-])c2)c2ccccc2c1O,inactive
22,COc1cc(OC)c(/C=C/c2ccnc3ccccc23)c(OC)c1,5.8 µM (active)
